We go through 40 molecules from ChEMBL document CHEMBL1157539, “Thousands of chemical starting points for antimalarial lead identification” (Nature, 2010).

This experiment has as its system HepG2. Nature of the experiment: GSK_TCMDC: Percent inhibition of human HepG2 cell line. Test compounds present at 10uM. Format: functional.
As usually defined, the Inhibition is the relative decrease from the control value, in per cent. For the molecule `COc1ccc(CNC(=O)c2cnc3c(O)cccc3c2Nc2cccc(NC(=O)c3ccc(-c4ccccc4)cc3)c2)cc1.O=C(O)C(F)(F)F`, the Inhibition is given as 42%.
With `CCCCCN1CCCC(CNS(=O)(=O)c2ccc(C(=O)Nc3ccc(C(F)(F)F)cc3)cc2)C1.O=C(O)C(F)(F)F` (stereo not given) the figure was 51%; with `CC(CN(C)C)C(=O)Nc1cccc(-c2cccc(-c3nc4ccccc4[nH]3)c2)c1` (stereo not given), 42%.
Take `N#Cc1ccc(CN2CCCN(Cc3cccc(NC(=O)c4cc5ccccc5s4)c3)CC2)cc1.O=C(O)C(F)(F)F`: the Inhibition is recorded as 31%.
In turn, `O=C(CC1NC(=O)c2ccccc21)Nc1ccc(-c2cccc(-c3nc4cc(C(F)(F)F)ccc4[nH]3)c2)cc1` (stereo not given) returned an Inhibition of 69%.
Next, `O=C(Nc1cccc(CN2CCCN(Cc3ccc4c(c3)OCO4)CC2)c1)c1ccc(Cl)c(Cl)c1.O=C(O)C(F)(F)F`: 34%; `CCc1ccc(NC(=O)c2ccc(CN3CCCN(Cc4cccc(Cl)c4)CC3)cc2)cc1.O=C(O)C(F)(F)F`: 50%; `CC(C)CCNC(=O)C1Cc2c([nH]c3cc(Br)ccc23)C2(CCN(Cc3ccccc3)CC2)N1` (stereo not given): 10%.
Consider `COc1ccc(F)cc1-c1ccc(C(=O)N2CCCN(c3ccc(C#N)cn3)CC2)cc1`, for which the Inhibition worked out at 9%.
With `CCC(=O)Nc1cc(=O)[nH]c2nc(-c3ccc(Cl)cc3)nn12` the figure was 3%.
Next, `N#Cc1ccc(N2CCN(C(=O)c3cccc(-c4noc(C(F)(F)F)n4)c3)CC2)nc1`: 18%.
With `CC(C)(C)c1ccc2[nH]c(-c3ccc(/C=C/C(=O)NCc4cccc(C(F)(F)F)c4)cc3)nc2c1` the figure was 31%; with `CCn1cc(-c2nc(-c3cc(OC)cc(OC)c3)no2)c(=O)c2ccccc21`, 0%.
Take `O=C(O)C(F)(F)F.O=C(c1cccs1)N(Cc1cccc(-c2ccc(CNCCc3ccccc3)cc2)c1)C1CCN(Cc2ccccc2)CC1`: the Inhibition is 3%.
With `Cc1cc(Nc2cc(Cl)cc(Cl)c2)nc(N)n1` the figure was 0%; with `CCOc1cc(-c2nnc3[nH]c(=O)n(C)c(=O)c3n2)ccc1OC(C)C`, 15%.
Next, `CS(=O)(=O)O.FC(F)(F)COc1ccc(CNCCCCCCNCc2ccc(OCC(F)(F)F)c3ccccc23)c2ccccc12`: 99%.
Regarding `COc1cc(F)c2ncc(F)c(CCN3C[C@H](CNCc4ccc5c(n4)NC(=O)CS5)[C@H](O)C3)c2c1.Cl`, the Inhibition was found to be 10%.
Next, `COc1nc2c(CCN3CCC(NCc4ccc5c(c4)NC(=O)CO5)CC3)c(Cl)cnc2cc1F.Cl`: 15%; `O=C(Nc1ccc(Cl)cc1)N[C@H]1CCN(CCCCCNC(=O)C2CC2c2ccc(Cl)c(Cl)c2)C1` (stereo not given in full): 24%; `c1ccc(-c2cc3cccc(-c4nc5cnccc5[nH]4)c3o2)cc1`: 37%.
With `CC(C)COc1ccc(Cl)cc1Cc1ccc(-c2nc3cc(CCN4CCCC4)ccc3[nH]2)o1.Cl` the figure was 34%; with `NC(=O)c1cc(-c2ccccc2)cc2c(C3CCC(NCc4ccccc4)C3)c[nH]c12` (stereo not given), 99%.
`CCOC(=O)c1c(C)noc1Nc1ccc(OC)cc1` came in with an Inhibition of 0%.
For `C=CCn1c(Sc2ccc(C#N)c([N+](=O)[O-])c2)nnc1-c1cc(OC)cc(OC)c1`, the Inhibition was found to be 12%.
With `CCOc1cc(C(=O)Nc2ccccc2N2CCN(S(C)(=O)=O)CC2)cc(OCC)c1OCC` the figure was 0%; with `Br.O=C(CNc1ccncc1)c1c[nH]c2ccccc12`, 31%.
Next, `Oc1cccc(Nc2nc(NCc3ccco3)c3ccccc3n2)c1`: 9%.
For `CN1CCN(c2ccnc3ccc(NC(=O)c4ccc(Cl)c(Cl)c4)cc23)CC1`, the Inhibition was found to be 4%.
With `CCN1CCC(NCc2ccc(-c3ccc(Cl)cc3)cc2)CC1` the figure was 25%; with `CN(C)CCNC(=O)c1cccc(-c2cnc3ccc(NCc4ccc(Cl)c(Cl)c4)nn23)c1`, 31%.
Next, `CS(=O)(=O)CCNCc1ccc(-c2cc3c(Nc4ccc(OCc5cccc(F)c5)c(Cl)c4)ncnc3s2)[nH]1`: 5%.
In turn, `COc1cccc(C(=O)Nc2ccc(S(=O)(=O)c3cc4c(cc3OC)CCN(C)CC4)cc2)c1` displayed an Inhibition of 0%.
Next, `O=C(NC1CC1)c1ccc(N2CCOc3ccc(Cl)cc32)s1`: 8%.
Regarding `CCOC(=O)c1ccc(NC(=O)NC2CCN(CCCCCNC(=O)/C=C/c3ccc(Cl)c(Cl)c3)C2)cc1` (stereo not given), the Inhibition was determined as 23%.
With `Cl.N#Cc1ccc2c(c1)CCN(CCC1CCC(NC(=O)c3cc4ccc(Br)cc4[nH]3)CC1)C2` (stereo not given) the figure was 12%; with `O=C(O)C(F)(F)F.OCC1CCCCN1Cc1cccc(-c2cccc(-c3nc4ccccc4[nH]3)c2)c1` (stereo not given), 24%.
Next, `COc1cc(C)nc2ccc(NC(=O)Nc3ccc([N+](=O)[O-])cc3C)cc12`: 10%; `Cc1cc(=NN=Cc2cccc(Cl)c2)c2ccc(F)cc2[nH]1`: 0%.
With `CCOc1cc(NC(=O)Nc2ccnc3ccccc23)cc(OC)c1.Cl` the figure was 0%.
